Only some compounds are listed: those with a hit (about 10% of all), similar ones and a draw of the others.
3T3 cytotox: cytotoxic compounds in NIH 3T3 cells; NIH 3T3 viability, CellTiter-Glo ATP luminescence, 48-72 h; Potency, µM (top dose mostly 96.7 µM), without a hit: top-dose activity change, negative = cytotoxicity, most hits filed as inhibitors; 94,000 tested, 4.3% active; note: % is set by controls: 0 for no effect and ±100 for the full control effect; nearly all actives have a fitted effect of over 55% in size
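NIH 3T3 cells at 400 cells/well received 23 nL of compound by pintool and were incubated 48 or 72 h at 37 °C. Viability was read as ATP-coupled CellTiter-Glo luminescence.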
GPT2 inh: inhibitors of human GPT2 alanine aminotransferase. Recombinant GPT2, coupled pyruvate oxidase/HRP Amplex Red fluorescence. 100,000 tested, 0.25% active. AID 1671188. Q8TD30. Potency, µM (titrated, usually from 57.7 µM), inactives show at the top dose activity change, negative = inhibition, usual class: inhibitors; note: % is set by controls: 0 for no effect and ±100 for the full control effect; nearly all actives have a fitted effect of over 60% in size
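GPT2 10ng/uL, a-KG 250uM, L-Ala 2mM, HEPES pH7.5 + 0.0001% Tween; 30 min RT. Then Amplex mix (PO/HRP/ThPP), 30 min RT dark, fluorescence. AOA 50uM used as positive control.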
HEK cytotox: cytotoxic compounds in HEK 293 cells; 94,000 tested, 6.6% active; HEK 293 viability, ATP luminescence (CellTiter-Glo), 48-72 h; Potency, µM (highest dose often 115 µM), for inactives: top-dose activity change, negative = cytotoxicity, actives largely listed as inhibitors; AID 1345083; note: % is set by controls: 0 for no effect and ±100 for the full control effect; nearly all actives have a fitted effect of over 60% in size
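250 HEK 293 cells/well; compound by pintool; incubated 48 or 72 hr at 37 degree Celsius; CellTiter-Glo added, 10 min RT, luminescence imaged.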
FLuc inh: Photinus pyralis luciferase inhibition | Potency, µM (titrated, usually from 115 µM), hits mostly inhibitors | purified P. pyralis luciferase, luminescence, biochemical | P08659 | 76,000 tested, 2.5% active | AID 1347043; note: % is set by controls: 0 for no effect and ±100 for the full control effect; nearly all actives have a fitted effect of over 65% in size
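Purified P. pyralis luciferase (10nM final) in 50mM Tris acetate pH 7.5, 10mM Mg acetate, 0.01% Tween-20, 0.05% BSA with 10uM D-luciferin and 10uM ATP. Compounds titrated qHTS. Luminescence imaged on CCD.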
NPR1 antag: blocks ANP-stimulated signaling of human Npr1 receptor. Potency, µM (highest dose often 46.3 µM), for inactives: at the highest dose activity change, negative = inhibition, most hits filed as inhibitors. 76,000 tested, 1.6% active. HEK293 hNpr1 GloSensor cGMP, ANP-stimulated luminescence; calls by dose curve; note: % is set by controls: 0 for no effect and ±100 for the full control effect; nearly all actives have a fitted effect of over 60% in size
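Compound pre-incubated 30 min at room temperature on GloSensor-loaded HEK293 cells stably carrying hNpr1 and the pGS-40F cGMP biosensor. Stimulation uses hNppA at 0.1 nM final; luminescence is taken at baseline and 20 min post-agonist.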
Npr1 antag conf: confirmation of human Npr1 natriuretic peptide receptor antagonists; AID 1347044; 1,400 tested, 76% active; HEK293 hNpr1 cGMP GloSensor luminescence, ANP-stimulated; shares compounds with NPR1 antag; Potency, µM (series often up to 57.6 µM), without a hit: at the highest dose activity change, negative = inhibition, most hits filed as inhibitors; calls by dose curve; note: nearly all actives have a fitted effect of over 70% in size
NPR2 antag: selectivity test of Npr1 antagonists against human Npr2; 1,400 tested, 67% active; shares compounds with NPR1 antag; Potency, µM (highest dose often 57.6 µM), without a hit: at the highest dose activity change, negative = inhibition, actives largely listed as inhibitors; HEK293 hNpr2 GloSensor cGMP luminescence, CNP-stimulated; calls by dose curve; note: nearly all actives have a fitted effect of over 70% in size
Target sequence (P20594 whole entry, looked up): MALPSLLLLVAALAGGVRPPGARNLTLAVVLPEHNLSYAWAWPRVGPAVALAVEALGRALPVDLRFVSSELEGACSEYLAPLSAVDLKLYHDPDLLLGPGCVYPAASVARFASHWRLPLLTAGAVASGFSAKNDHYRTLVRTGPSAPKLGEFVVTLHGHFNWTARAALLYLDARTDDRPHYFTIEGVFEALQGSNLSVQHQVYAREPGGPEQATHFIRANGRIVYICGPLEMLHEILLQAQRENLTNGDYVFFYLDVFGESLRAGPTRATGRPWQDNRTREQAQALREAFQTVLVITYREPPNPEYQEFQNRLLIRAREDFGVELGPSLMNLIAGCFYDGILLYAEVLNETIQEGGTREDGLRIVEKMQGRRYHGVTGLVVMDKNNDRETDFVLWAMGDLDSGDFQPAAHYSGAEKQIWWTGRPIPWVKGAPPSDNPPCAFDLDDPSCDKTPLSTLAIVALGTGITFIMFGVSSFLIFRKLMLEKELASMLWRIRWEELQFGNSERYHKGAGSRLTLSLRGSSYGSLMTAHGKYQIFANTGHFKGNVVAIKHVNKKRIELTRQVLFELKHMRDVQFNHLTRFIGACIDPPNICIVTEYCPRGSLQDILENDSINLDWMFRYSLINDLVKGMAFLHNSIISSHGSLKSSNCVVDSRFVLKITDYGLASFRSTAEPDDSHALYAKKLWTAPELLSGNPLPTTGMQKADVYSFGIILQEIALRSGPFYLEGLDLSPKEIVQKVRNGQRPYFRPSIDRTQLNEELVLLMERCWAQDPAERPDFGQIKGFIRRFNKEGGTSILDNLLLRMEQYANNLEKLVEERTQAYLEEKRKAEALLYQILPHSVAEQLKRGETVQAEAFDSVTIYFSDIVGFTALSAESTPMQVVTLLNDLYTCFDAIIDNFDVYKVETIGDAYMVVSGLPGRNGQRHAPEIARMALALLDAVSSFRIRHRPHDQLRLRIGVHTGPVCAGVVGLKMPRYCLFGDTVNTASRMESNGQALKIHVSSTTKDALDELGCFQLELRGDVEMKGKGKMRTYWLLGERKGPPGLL
FLuc counter: counter-screen for Npr1 antagonists: firefly luciferase inhibitors; shares compounds with NPR1 antag; purified FLuc enzyme, luminescence, Km substrate; Potency, µM (series often up to 57.6 µM), for inactives: at the top dose activity change, negative = inhibition, usual class: inhibitors; 1,400 tested, 0.7% active; AID 1347047; note: 0% is about no effect
GloSensor ctrl: control cell line activity, Npr1 antagonist counter-screen; Potency, µM (series often up to 57.6 µM), inactives show at the top dose activity change, negative = inhibition, most hits filed as inhibitors; 1,400 tested, 69% active; HEK293 GloSensor cGMP, SNP-stimulated, luminescence; shares compounds with NPR1 antag; calls by dose curve; note: % is set by controls: 0 for no effect and ±100 for the full control effect; nearly all actives have a fitted effect of over 70% in size
Active calls of the source: *; [ ] = another dose, or the depositor's remark. Unless noted, calls come from the whole dose curve; as a rule, active = well fitted curve in the direction sought with a large enough effect; inconclusive = small, poorly fitted or top-dose-only effect, or another doubt; inactive = no such curve, though single readings can be large; an effect the other way counts as inactive or inconclusive. Potency is the fitted concentration of half-maximal effect.

For COC(=O)[C@@H]1Cc2c([nH]c3ccccc23)[C@H]2C[C@@H](NCCCn3ccnc3)C[C@@H](c3ccccc3F)N21 the results were 3T3 cytotox 7.08µM*, GPT2 inh inactive, HEK cytotox inconclusive, FLuc inh inactive, NPR1 antag -24.7%, Npr1 antag conf -23.6%, NPR2 antag -29.1%, FLuc counter -11.3% and GloSensor ctrl -7.4%.
For COc1ccc(S(=O)(=O)NC[C@H]2COCc3nc4cc(C)ccc4n32)cc1 the results were 3T3 cytotox inconclusive, GPT2 inh inactive, HEK cytotox inconclusive, FLuc inh inactive, NPR1 antag 15.8µM*, Npr1 antag conf 31.4µM*, NPR2 antag 31.4µM*, FLuc counter 3.4%[86.2 µM] and GloSensor ctrl 22.2µM*.
COc1ccc(CC(=O)Nc2ccc([C@H]3OCC(=O)N(Cc4nccn4C)[C@@H]3CO)cc2)cc1 was read as 3T3 cytotox 0.5%, GPT2 inh inactive, HEK cytotox 2.3%, FLuc inh inactive and NPR1 antag 2.1%.
For C[C@@H]1C(=O)O[C@H]2[C@H]1CC[C@@]1(C)Cc3sc(NC(=O)c4ccc(F)c(Cl)c4)nc3[C@@H](C)[C@H]21 the results were 3T3 cytotox -23.8%, GPT2 inh -2.2%, HEK cytotox inconclusive, FLuc inh inactive and NPR1 antag -15.6%.
`CCc1ccc(CNC(=O)CCc2conc2-c2cccc(C)c2)cc1` gave 3T3 cytotox inconclusive, GPT2 inh inactive, HEK cytotox inconclusive, FLuc inh inactive and NPR1 antag 1.7%.
For COC(=O)N1CC(N2C(=O)c3c(c(C)nn3-c3ccccc3)C2C)C1 (centres undefined) the results were 3T3 cytotox inconclusive and HEK cytotox -19.7%.
Screening COc1ccccc1CC(=O)N1CCN(C(=O)c2nnn3c2COC(c2ccc(Cl)cc2)C3)CC1 (centres undefined) returned 3T3 cytotox inconclusive, GPT2 inh inactive, HEK cytotox inconclusive, FLuc inh inactive, NPR1 antag 10µM*, Npr1 antag conf 12.2µM*, NPR2 antag 15.3µM*, FLuc counter 0.9% and GloSensor ctrl 10.9µM*.
For CC(C)CNC(=O)c1ccc2nc(-c3cccnc3)oc2c1 the results were 3T3 cytotox -21.2%, GPT2 inh inactive and HEK cytotox -10.6%.
`COCCN1C(=O)CS(=O)C12CCN(C(=O)c1ccsc1)CC2` (centres undefined) gave 3T3 cytotox -16.0%, GPT2 inh inconclusive and HEK cytotox -12.3%.
COc1ccc(C(=O)N2CCCN(c3cc(-c4ccc(Cl)cc4)[nH]n3)CC2)cc1F was read as 3T3 cytotox 25.1µM*, GPT2 inh inconclusive, HEK cytotox inconclusive, FLuc inh inactive, NPR1 antag inconclusive, Npr1 antag conf 24.3µM*, NPR2 antag 21.7µM*, FLuc counter 2.8% and GloSensor ctrl 24.3µM*.
For COc1ccc(C(=O)N2CCN(C(=O)c3nnn4c3COC(c3ccc(Cl)cc3)C4)CC2)c(C)c1 (centres undefined) the results were 3T3 cytotox inconclusive, GPT2 inh inactive, HEK cytotox inconclusive, FLuc inh inactive, NPR1 antag 10µM*, Npr1 antag conf 19.3µM*, NPR2 antag 19.3µM*, FLuc counter -0.8% and GloSensor ctrl 13.7µM*.
Screening Cc1nn2c(c1-c1ccccc1Oc1ccccc1)N(Cc1ccccc1O)CCC2 returned 3T3 cytotox 11.2µM*, GPT2 inh -23.7%[88.5 µM], HEK cytotox 10µM*, FLuc inh inactive, NPR1 antag 7.94µM*, Npr1 antag conf 3.14µM*, NPR2 antag 12.5µM*, FLuc counter -1.7%[86.2 µM] and GloSensor ctrl 2.22µM*.
O=C(NCC1CC1)c1nc2c(o1)CCN(Cc1ccc(F)cc1F)CC2 was read as 3T3 cytotox inconclusive, GPT2 inh -0.7%[88.5 µM], HEK cytotox inconclusive, FLuc inh inactive, NPR1 antag 25.1µM*, Npr1 antag conf 22.2µM*, NPR2 antag 22.2µM*, FLuc counter -0.6%[86.2 µM] and GloSensor ctrl 19.8µM*.
CCc1nccn1CC(=O)NC(C)c1cnn(-c2ccccc2C)c1C (centres undefined) was read as 3T3 cytotox inconclusive, GPT2 inh -21.9%, HEK cytotox inconclusive, FLuc inh inactive, NPR1 antag 11.2µM*, Npr1 antag conf inconclusive, NPR2 antag inconclusive, FLuc counter -1.8% and GloSensor ctrl inconclusive.
O=C(NCc1cccc(F)c1)c1nc2c(o1)CCN(Cc1cc(F)ccc1F)CC2 was read as 3T3 cytotox 50.1µM*, GPT2 inh 2.9%[88.5 µM], HEK cytotox inconclusive, FLuc inh inactive, NPR1 antag inconclusive, Npr1 antag conf 39.6µM*, NPR2 antag inconclusive, FLuc counter 0.3%[86.2 µM] and GloSensor ctrl 39.6µM*.
`COc1ccc(Cl)cc1C(=O)N1[C@@H]2CC[C@H]1CC(NC(=O)c1ccncc1)C2` (some centres undefined) gave 3T3 cytotox -16.5%, GPT2 inh -0.3%, HEK cytotox -9.8%, FLuc inh inactive and NPR1 antag 6.9%.
For CCOC(=O)N1CCC(NCc2cccnc2Oc2ccccc2C)CC1 the results were 3T3 cytotox -4.8%, GPT2 inh inactive, HEK cytotox -23.1%, FLuc inh inactive and NPR1 antag 1.6%.
Cc1[nH]cnc1CN1CCc2nc(C(=O)Nc3cccc(C(F)(F)F)c3)oc2CC1 was read as 3T3 cytotox inconclusive, GPT2 inh inactive, HEK cytotox inconclusive, FLuc inh inactive and NPR1 antag -3.6%[70.6 µM].
Screening O=C(NCCc1ccccc1)Nc1cccc(-c2nnc3n2CCCC3)c1 returned 3T3 cytotox -13.6%, GPT2 inh 3.6%, HEK cytotox inconclusive, FLuc inh inactive and NPR1 antag -14.4%.
